Inconclusive results are not listed. A number with no mark means an inactive call. The source made the active and inactive calls. Calls come from the whole dose curve; as a rule, active = well fitted curve in the direction sought with a large enough effect; inconclusive = small, poorly fitted or top-dose-only effect, or another doubt; inactive = no such curve, though single readings can be large; an effect the other way counts as inactive or inconclusive.

Experimental findings from PubChem BioAssay (NCATS) are described below.

One assay deals with MKL-1. As to the kind of experiment: qHTS assay to identify novel small-molecules to repurpose for Merkel cell carcinoma treatment (AID 1296009). Note: nearly all actives have a fitted effect of over 60% in size. Note: potency is the fitted concentration of half-maximal effect. The conditions noted are these: MCC and control cell lines, CellTiter-Glo viability, 72 h; series mostly up to 46 µM. An outline of the steps: (§1)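 Luminescence from CellTiter-Glo, read 10 min after addition at room temperature, reported viability following a 72 hr, 37 degree celsius treatment with NPC or MIPE compounds in titration; values normalized to plate controls.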
(In general: Quantitative high-throughput screening tests each substance at several concentrations.)

Another assay has as its system WaGa. The description is as above. The conditions noted are these: MCC and control cell lines, CellTiter-Glo viability, 72 h; series mostly up to 46 µM. An outline of the steps: as §1
In general terms: ATP-based viability assays read luminescence as a measure of living cells.

Another assay has as its system Es-2. As to the kind of experiment: Primary qHTS to identify gynecologic anti-cancer compounds using libraries of approved drugs and bioactive compounds (AID 1345084). Note: nearly all actives have a fitted effect of over 55% in size. Note: potency is the fitted concentration of half-maximal effect. The following applies: Gynecologic cancer cell panel viability, ATPlite luminescence, 48 h; series mostly up to 57.5 µM. Put shortly: (§2)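 Measured: luminescence after ATPlite addition (15 min, RT). Exposure: 48 h, 37 C, 5% CO2.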

The next assay relates to HeLa. The description is as above. The following applies: Gynecologic cancer cell panel viability, ATPlite luminescence, 48 h; series mostly up to 57.5 µM. An outline of the steps: as §2
A further assay relates to Hek293T. The assay is described as above. The conditions noted are these: Gynecologic cancer cell panel viability, ATPlite luminescence, 48 h, control line for the selectivity index; series mostly up to 57.5 µM. An outline of the steps: as §2
The next assay has as its system OV90. The assay is described as above. The following applies: Gynecologic cancer cell panel viability, ATPlite luminescence, 48 h; series mostly up to 57.5 µM. An outline of the steps: as §2
For a further assay, the system named is SKOV3. The assay is described as above. The following applies: Gynecologic cancer cell panel viability, ATPlite luminescence, 48 h; series mostly up to 57.5 µM. An outline of the steps:
as §2

Another assay concerns Tov-21-G. The assay is described as above. The conditions noted are these: Gynecologic cancer cell panel viability, ATPlite luminescence, 48 h; series mostly up to 57.5 µM. Put shortly: as §2
A further assay relates to Tov112D. The description is as above. The following applies: Gynecologic cancer cell panel viability, ATPlite luminescence, 48 h; series mostly up to 57.5 µM. Put shortly: as §2
A further assay concerns MKL-2. Nature of the assay: qHTS assay to identify novel small-molecules to repurpose for Merkel cell carcinoma treatment (AID 1296009). Note: nearly all actives have a fitted effect of over 60% in size. Note: potency is the fitted concentration of half-maximal effect. The conditions noted are these: MCC and control cell lines, CellTiter-Glo viability, 72 h; series mostly up to 46 µM. An outline of the steps:
as §1

A further assay has as its system UISO. The description is as above. The following applies: MCC and control cell lines, CellTiter-Glo viability, 72 h; series mostly up to 46 µM. An outline of the steps:
as §1

Another assay concerns C33A. As to the kind of experiment: Primary qHTS to identify gynecologic anti-cancer compounds using libraries of approved drugs and bioactive compounds (AID 1345084). Note: nearly all actives have a fitted effect of over 55% in size. Note: potency is the fitted concentration of half-maximal effect. The conditions noted are these: Gynecologic cancer cell panel viability, ATPlite luminescence, 48 h; series mostly up to 57.5 µM. An outline of the steps:
as §2

In the next assay the test system is CASKI. The assay is described as above. The conditions noted are these: Gynecologic cancer cell panel viability, ATPlite luminescence, 48 h; series mostly up to 57.5 µM. Put shortly: as §2
A further assay relates to JEG-3. The description is as above. The conditions noted are these: Gynecologic cancer cell panel viability, ATPlite luminescence, 48 h; series mostly up to 57.5 µM. Put shortly:
as §2

In another assay the test system is PA-1. The assay is described as above. The following applies: Gynecologic cancer cell panel viability, ATPlite luminescence, 48 h; series mostly up to 57.5 µM. An outline of the steps: as §2
In another assay the test system is CAOV3. The assay is described as above. The following applies: Gynecologic cancer cell panel viability, ATPlite luminescence, 48 h; series mostly up to 57.5 µM. Put shortly: as §2
The nature of assay [1]: Drug repurposing screens with cells derived from glioblastoma tumor samples (AID 1345199). Note: nearly all actives have a fitted effect of over 40% in size. The conditions noted are these: GBM patient neurospheres viability, ATP luminescence, 48 h. Put shortly: (§3)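 Primary testing used CD133+ neurospheres from four GBM patients, seven concentrations, 48 h exposure and ATP-based viability; confirmation added three slower-growing patient lines.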

For another assay, the system named is astro. The description is as above. The conditions noted are these: viability, ATP luminescence, 48 h; series mostly up to 45.9 µM. Put shortly: as §3
% is set by controls: 0 for no effect and ±100 for the full control effect.

Regarding `Cc1nn(Cc2ccccc2Cl)c(C)c1CN(C)CC(O)COc1ccc(Cl)cc1` (configuration not stated), the Potency result in the assay on MKL-1 and in the assay on WaGa was “inactive” each time.
For the compound `Cc1ccccc1C(=O)c1ccc(Nc2ccc(Br)cc2N)cc1Cl`, the Potency entry in the assay with MKL-1, in the assay with Es-2, with HeLa, in the assay with Hek293T, in the assay with OV90 and in the assay with SKOV3 was “inactive” in each case. Also, the Potency entry with Tov-21-G and with Tov112D was “inactive” throughout.
In the case of `COc1c(C)cnc(Cn2cnc3c(Cl)nc(N)nc32)c1C`, the Potency entry in the assay with MKL-2 is “inactive”. Besides, the Potency with UISO is 0.743 µM (active); with WaGa, 0.209 µM (active).
On to `O=C(C=Cc1ccc(O)cc1)c1ccc(O)cc1O`, for which the Potency result in the assay with MKL-1 and with WaGa was “inactive” each time.
As for `c1cc(OCCN2CCCCC2)cc(-c2n[nH]c3ccc(-c4ncn[nH]4)cc23)c1`, the Potency result in the assay on MKL-1, in the assay with C33A, with CASKI, with Es-2, with HeLa and in the assay on Hek293T was “inactive” in each case. The Potency entry with JEG-3, with OV90, in the assay with PA-1, with Tov-21-G and in the assay with Tov112D was “inactive” throughout. The Potency in the assay with WaGa was 18.7 µM (active).
`Cc1ccc2c(c1)C(=O)[C@]1(O)CCN(c3ccccc3)C1=N2`: the Potency entry in the assay on MKL-2, in the assay with UISO, in the assay with C33A, in the assay with CASKI, in the assay with Es-2 and in the assay on HeLa was “inactive” each time. The Potency result in the assay with Hek293T, in the assay with JEG-3, with OV90, in the assay with PA-1, in the assay with SKOV3 and in the assay on Tov112D was “inactive” each time.
Take `O=C(c1ccc(C=Cc2n[nH]c3ccccc23)cc1)N1CCNCC1`: the Potency entry with MKL-2 was “inactive”.
Regarding `CN1CCc2c(n(Cc3ccc(C(=O)NO)cc3)c3ccccc23)C1`, the Potency in the assay with MKL-2 was 14.8 µM (active); with WaGa, 18.7 µM (active). In addition, the Potency entry in the assay with UISO, with C33A, in the assay with CASKI, in the assay with Hek293T, in the assay with JEG-3 and in the assay on OV90 was “inactive” in each case. Besides, the Potency result in the assay with Tov112D was “inactive”.
With `CC(C)n1c(C=C[C@H](O)C[C@H](O)CC(=O)O)c(-c2ccc(F)cc2)c2ccccc21`, the Potency in the assay with MKL-2 is 7.43 µM (active); with UISO, 10.5 µM (active); with WaGa, 18.7 µM (active).
For `CNC(=O)c1cc(Oc2ccc(NC(=O)Nc3ccc(Cl)c(C(F)(F)F)c3)c(F)c2)ccn1`, the Potency in the assay on MKL-2 was 16.6 µM (active); with UISO, 5.9 µM (active); in the assay with WaGa, 18.7 µM (active). Also, the Potency entry in the assay with CAOV3, in the assay on CASKI, with Es-2, in the assay with HeLa, in the assay with Hek293T and in the assay with PA-1 was “inactive” throughout. The Potency entry in the assay with SKOV3, with Tov-21-G and in the assay with Tov112D was “inactive” in each case.
In the case of `CCC[C@H](Nc1nc(-c2ccc(NC(=O)NCC)c(OC)c2)ncc1C)c1cccnc1`, the Potency with MKL-2 is 0.0187 µM (active).
As for `CN(C)CCOc1ccc(-c2nc(-c3ccc4c(c3)CCC4=NO)c(-c3ccncc3)[nH]2)cc1`, the Potency in the assay on MKL-2 is 14.8 µM (active). For the same compound, the Potency result with UISO was “inactive”.
For `NS(=O)(=O)c1ccc(Nc2nc(OCC3CCCCC3)c3[nH]cnc3n2)cc1`, the Potency entry in the assay with MKL-2, in the assay on C33A, in the assay on CASKI, in the assay with Es-2, with HeLa and in the assay with Hek293T was “inactive” in each case. Besides, the Potency result in the assay with JEG-3, in the assay on OV90, in the assay on PA-1 and with Tov112D was “inactive” in each case. The Potency in the assay on UISO was 2.35 µM (active); in the assay on Tov-21-G, 15.8 µM (active).
For `Cc1ccc(NC(=O)Nc2cc(C(F)(F)F)ccc2F)cc1Nc1ccc2c(c1)NC(=O)C2=Cc1ccc[nH]1`, the Potency result in the assay with MKL-2 was “inactive”. Moreover, the Potency in the assay with UISO is 18.7 µM (active).
As for `NCc1c[nH]c(=S)n1[C@H]1CCc2c(F)cc(F)cc2C1`, the Potency with MKL-2 was 20.9 µM (active).
Turning to `O=C(Nc1cccc2c(=O)cc(-c3nn[nH]n3)oc12)c1ccc(OCCCCc2ccccc2)cc1`, the Potency entry with MKL-1, with WaGa, in the assay on C33A, in the assay on CASKI, in the assay on HeLa and in the assay with Hek293T was “inactive” each time. For the same compound, the Potency result in the assay on JEG-3, with PA-1, with SKOV3, in the assay on Tov-21-G, with Tov112D and with astro was “inactive” each time. The activity, negative = cell killing was 1.64% in assay [1] (at 45.9 µM (top of the series), tumour line B); -5.85% in assay [1] (at 45.9 µM (top of the series), tumour line D); 16% in [1] (at 46.1 µM (top of the series), tumour line C).
